± gives the standard deviation.
The sequences below were run on MILI (PIWIL2) piRISC loaded with piRNA #1 (26 nt) (assay: pre-steady-state target cleavage rate (min^-1); guide: piRNA #1 5'p-UGAGGUAGUAGGUUGUAUAGUAUCCA; MIWI and MILI are mouse PIWI proteins and EfPiwi is from a freshwater sponge; tags in brackets are library labels; higher = faster piRNA-guided slicing of the target). Details: auxiliary factor: 500 nM mouse GTSF1.
Outline: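 A transcribed, DNA-blocked target RNA library […] was incubated at 33 °C for 0–8 or 0–960 min with 1 nM active affinity-purified piRISC carrying one synthetic guide, in HEPES–potassium acetate buffer with or without 500 nM GTSF1 partner protein. Uncleaved targets were then sequenced and normalised to depth and to weakly complementary targets. Data from three trials were pooled, with k3 capped at 0.0001 min^-1, and a burst-and-steady-state fit yielded the pre-steady-state cleavage rate.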
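Further: 1 nM active piRISC with 0.1 nM target library at 33 °C single turnover.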

Sequence	pre-steady-state target cleavage rate
GGAGACCUAACUAUACAACCUACGACCUCA	0.129 ± 0.027
GGAGACCAUUCUAUACAUCCUACUACCUCA	0.235 ± 0.019
GGAGAGGAUACUAUACAAACUACUACCUCA	0.134 ± 0.013
GGAGACCUAACUAUACAACCUACUACCGUCA	0.15 ± 0.034
GGAGUGGAUACUAUACACCCUACUACCUCA	0.0921 ± 0.0066
GGAGAGGUUACUAUACAACCUACUACCACA	0.0673 ± 0.0096
GGAGACCUAACUAUACAACCUCCUACCUCA	0.0273 ± 0.011
GGAGUGGAUACUAUACAACCACUACCUCA	0.00753 ± 0.002
GGAGUCGAUACUAUACAACCUACUACGUCA	0.0797 ± 0.0078
GGAGACCUUACUAUACAACCUACUACCAUCA	0.162 ± 0.024
GGAGACGAUACUAUACAUCCUACUUCCUCA	0.157 ± 0.028
GGAGUGGAUACUAUACCAACCUACUACCUCA	0.0424 ± 0.0067
GGAGACGUUACAAUACAACCUACUACCUCA	0.163 ± 0.015
GGAGUGGAUACUAUUCAACCUACUACCUCA	0.179 ± 0.0081
GGAGAGCAUACUAUACAACCUACUAGCUCA	0.0696 ± 0.016
GGAGACCUAAUAUACAACCUACUACCUCA	0.0727 ± 0.014
GGAGACCAAUACUAUACAACCUACUACCUCA	0.193 ± 0.021
GGAGACCUAUGAUAACAACCUACUACGCUCA	0.00466 ± 0.0023
GGAGACCUAACUAUACAAGCUACUACGUCA	0.152 ± 0.033
GGAGACCUAACUAUAACAACCUACUACCUCA	0.0743 ± 0.018

Sequence	pre-steady-state target cleavage rate
GGAGACCUAACUAUACAACCUACUACCUUCA	0.14 ± 0.028
GGAGACCAUUACUAUACAACCUACUACCUCA	0.137 ± 0.012
GGAGUCGUUACUAUACAACCUACUACCUCA	0.158 ± 0.011
GGAGACCAUACUAUGACAACCUACUACCUCA	0.165 ± 0.017
GGAGACGACACUAUACAACCUACUACCUCA	0.214 ± 0.025
GGAGACCAAACUAUACAACCUACUUCCUCA	0.0841 ± 0.035
GGAGAGGAUACUCAUACAACCUACUACCUCA	0.149 ± 0.015
GGAGACCUUACUAUACAACCUCCUACCUCA	0.0597 ± 0.01
GGAGUGGAUACUAUUCAUCCUACUACCUCA	0.265 ± 0.016
GGAGACCAUACUAUACAACCUAAUACCUCA	0.117 ± 0.018
GGAGUGGAUACUAUACAAGCUACUACCUGA	0.0875 ± 0.014
GGAGAGGAUACUAUACAUCCUACUACGUCA	0.00995 ± 0.003
GGAGAGGAUACUAUACAACACUACUACCUCA	0.00372 ± 0.0023
GGAGAGGAUACUAUUACAACCUACUACCUCA	0.167 ± 0.012
GGAGACCUAUCCUAUACAACCUACUACCUCA	0.106 ± 0.011
GGAGUGUAUACUAUACAACCUACUACCUCA	0.167 ± 0.0094
GGAGUGAAUACUAUACAACCUACUACCUCA	0.175 ± 0.009
GGAGAGCGAUACUAUACAACCUACUACCUCA	0.249 ± 0.02
GGAGUGGUUACUUUACAACCUACUACCUCA	0.162 ± 0.0089
GGAGACGAUACUAUACAACCUACUUCGUCA	0.0101 ± 0.0048

Reference: the supplement of paper PMC10338343
